# Screening results deposited in PubChem BioAssay by several laboratories.
# In the library only some 3.6% were active in any assay of this set; here they are far more common.
# BoNT-A LC inh2: BoNT/A light chain protease inhibitors, primary screen, biochemical, flow cytometry, MLPCN library; inhibition, % at 10 µM; multiplex microsphere protease substrate cleavage; 360,000 compounds, 0.17% hits; Botulinum neurotoxin type A light chain protease (Clostridium botulinum A str. ATCC 3502); also: plate controls were buffer without enzyme for full effect and enzyme alone for no effect
# BoNT-F LC inh: BoNT/F light chain protease inhibitors, primary screen, biochemical, flow cytometry, MLPCN library; Botulinum neurotoxin type F light chain protease (Clostridium botulinum); inhibition, % at 10 µM; AID 588497, 2011; 360,000 compounds, 0.22% hits; Multiplex microsphere protease cleavage assay; in the data active = inhibition above about 35%, passing the limit was not always enough; inconclusive = no clear call, values can overlap the other calls; also: plate controls were buffer without enzyme for full effect and enzyme alone for no effect
# Anthrax LF inh2: Bacillus anthracis LF protease inhibitors, primary screen, biochemical, multiplex microsphere, MLPCN library | Lethal factor (Bacillus anthracis), P15917 | multiplex microsphere protease cleavage assay | inhibition, % at 10 µM | 360,000 compounds, 0.12% hits | AID 588501, 2011; also: plate controls were buffer without enzyme for full effect and enzyme alone for no effect
# MazF activator: activators of E. coli MazEF toxin-antitoxin RNase, primary screen, biochemical, fluorescence, uHTS; Endoribonuclease toxin MazF (Escherichia coli (strain K12)), P0AE70; AID 504720, 2011; 350,000 compounds, 0.32% hits; activation, % at 20 µM; FAM/BHQ RNA-DNA oligo cleavage fluorescence, 5 h; in the data active = activation above about 50%
# Target sequence (P0AE70 whole entry, looked up): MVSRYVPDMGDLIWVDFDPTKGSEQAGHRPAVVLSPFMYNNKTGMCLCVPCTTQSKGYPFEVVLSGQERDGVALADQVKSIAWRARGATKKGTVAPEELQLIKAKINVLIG
# Autofluor counter: compound fluorescence in toxin protease inhibitor counterscreen | compound autofluorescence counterscreen, microsphere flow cytometry; active compounds read high | fluorescence intensity (test concentration not listed) | 360,000 compounds, 3.1% hits | AID 624483; in the data active = fluorescence intensity above about 16000; inconclusive = no clear call, values can overlap the other calls
# Numbers without * were called inactive; u = inconclusive; x = no result given; + = active, no number. Rule as the data show it, unless noted: active = inhibition above about 30%; inconclusive = no clear call, values can overlap the other calls; inactive = below that.
SMILES,BoNT-A LC inh2,BoNT-F LC inh,Anthrax LF inh2,MazF activator,Autofluor counter
COc1ccc(CCN(C)C(=O)CSc2nccn2C)cc1OC,u,1.9,-0.6,0.0,19523*
N/C(=N\OC(=O)c1cc(Cl)ccc1Cl)c1ccccn1,0.1,-2.0,-1.0,-3.9,2556
O=C(NCc1ccccn1)c1ccc(Cl)c(S(=O)(=O)NCc2ccccc2)c1,-0.9,-21.2,-3.7,0.3,u
Nn1c(SCc2cccc3ccccc23)nnc1-c1ccco1,-0.2,1.8,-2.3,2.6,22596*
O=C1c2cnc3nc(SCc4ccccc4)nn3c2CC2c3ccccc3CCN12 (centres undefined),2.7,9.4,2.5,0.8,22144*
Cn1c(=O)c2c(nc(CN3CCC(Cc4ccccc4)CC3)n2CCN2CCOCC2)n(C)c1=O,-1.7,-2.7,-2.8,-1.9,27251*
Cc1c(C(=O)NCc2cccc([N+](=O)[O-])c2)sc(=O)n1Cc1ccccc1F,0.2,-0.6,-5.2,x,5726
CC(=O)c1ccc(CC2SC(N)=NC2=O)cc1 (centres undefined),-3.2,u,-10.3,1.7,3944
Cc1noc(C)c1CSCC(=O)N1CCN(c2ccc(F)cc2)CC1,-0.4,-2.4,-3.2,-14.3,16984*
CN(C)c1ccc(C(=O)Nc2cc(C(F)(F)F)ccc2-n2cncn2)cc1,0.4,u,-5.9,3.0,4135
CC(C)(C)c1cc(C(=O)Nc2cccc3ccccc23)ccn1,-0.9,-8.2,8.6,-5.4,6897
O=C(COC(=O)/C=C/c1ccccc1)NC1CCCCC1,1.1,-4.6,4.0,-1.2,5388
O=C(NCC1CCCCC1)c1csc([C@@H]2C[C@H](O)[C@@H](CO)O2)n1,-0.4,-1.9,-1.6,x,4094
CNc1nnc(-c2ccncc2)s1,-1.1,-0.2,0.3,4.5,16766*
C#CCN(C#N)c1nc(NCC)nc(NC(C)C)n1,-0.3,0.3,-0.5,-4.7,23207*
COC(=O)c1c(C(=O)OC)c(-c2ccc(Cl)c(Cl)c2)n2c1CCC2,-0.3,0.6,-6.3,-5.3,10365
O=C(NCc1cccs1)C1CCN(c2nc3ccccc3o2)CC1,1.0,12.3,7.4,4.0,8060
COc1ccc(C(OCC(O)CN2CCC(O)CC2)c2ccc(OC)cc2)cc1 (centres undefined),-2.0,-9.2,-7.0,9.7,4215
CCCn1c(SCC(=O)Nc2nc(-c3ccc(OC)cc3)cs2)nc2c1c(=O)n(C)c(=O)n2C,-0.3,-6.9,-1.5,193.4*,2186
CC(CN1CCN(C)CC1)OC(=O)c1ccc(Cl)cc1 (centres undefined),-1.0,-34.8,-4.4,-2.7,4731
Cc1ccccc1Cn1nnc2c1C(=O)c1ccccc1C2=O,0.5,-4.7,1.3,11.9,u
O=C1C2C3C=CC(C3)C2C(=O)N1CNc1ccccc1 (centres undefined),0.2,-6.2,1.1,-15.8,2636
Cc1cc(C(=O)CN2C(=O)NC(Cc3c[nH]c4ccccc34)C2=O)c(C)n1C (centres undefined),-4.2,-8.6,-4.4,3.5,23788*
CCc1c(C)nc(N)nc1N1N=C1SCC#N,1.9,1.5,-1.9,9.5,22462*
Cc1cccc(Cn2ncc(Cl)c(Cl)c2=O)c1,-0.2,0.2,1.1,-3.6,16414*
SMILES,BoNT-A LC inh2,BoNT-F LC inh,Anthrax LF inh2,MazF activator,Autofluor counter
C=C(C1=CCN(S(=O)C(C)(C)C)[C@@H]1CCO)c1ccccc1 (some centres undefined),-0.3,-7.0,-3.6,-14.2,3559
COC(=O)c1ccsc1NC(=O)CCS(=O)(=O)c1ccc(Cl)cc1,-0.9,4.2,-0.2,-0.5,u
O=C(Cn1nc(C(F)(F)F)c2c1CCCC2)Nc1ccc2c(c1)OCO2,-1.2,-3.5,-4.1,-2.4,21133*
COc1ccc(NC(=O)C[C@H]2C(=O)N(CCc3ccccc3)C[C@@H]2Cc2ccccc2)cc1,-0.2,0.9,-4.8,3.6,2846
NC(=O)CCCc1nc(-c2ccccc2Cl)no1,0.1,1.6,-2.5,9.3,11046
O=C(CSc1nnc(-c2cccs2)o1)NCC1CN(Cc2ccccc2)CCO1 (centres undefined),1.0,2.9,1.6,3.6,20699*
COc1cnc(-c2ccccn2)nc1Sc1ccccc1Cl,-2.0,-5.6,-4.1,6.2,16715*
C=CCNc1nc(-c2ccccc2)nc(-n2ccnc2)n1,5.4,8.3,0.1,6.6,18305*
COc1ccc(/C=C/C(=O)NCc2c(C)nn(C)c2C)cc1COc1ccc(Br)cc1,2.7,20.2,-2.7,1.3,8036
Cc1ccc(/C=C2\SC(=S)N(CCC(=O)Nc3cccnc3)C2=O)cc1,-0.3,4.0,-0.8,82.4*,5183
NC1=Nc2ccccc2Oc2ccccc21,u,-1.1,-7.6,3.8,16347*
COC(=O)C1=C(C)NC2=C(C(=O)CC(C)(C)C2)C1c1cccc(C)n1 (centres undefined),-0.4,-0.8,-0.4,2.3,23176*
Cc1cc(Nc2ccccc2N2CCOCC2)n2ncnc2n1,-0.3,-1.0,-2.2,1.5,16563*
Cc1ccc(C2CC(=O)C(C=NCCN3CCN(C(=S)Nc4ccccc4)CC3)=C(O)C2)cc1 (centres undefined),-0.7,-0.5,0.8,1.2,2215
O=C(NCCN1CCOCC1)c1cccc(S(=O)(=O)NCc2ccccc2)c1,-5.0,2.6,10.0,-2.3,7299
CCS(=O)(=O)Nc1cccc(C2=NN(S(=O)(=O)c3ccccc3)C(c3cccs3)C2)c1 (centres undefined),-2.4,-3.9,0.0,7.4,22079*
CCC(C)NC(=O)c1ccccc1C(=O)NC(C)CC (centres undefined),-3.5,-6.4,-2.6,-4.3,24599*
CC(=O)N1CCOc2ccc(S(=O)(=O)N3CCC(C(=O)NCc4ccc(Cl)cc4)CC3)cc21,-0.4,-8.8,-4.4,2.3,2952
Nc1nnc(SCC(=O)NC23CC4CC(CC(C4)C2)C3)s1,-1.0,-1.4,-4.4,-3.7,21047*
CCOC(=O)C1=C(C)N=c2s/c(=C/c3ccccc3)c(=O)n2C1c1ccc(OC)c(OC)c1 (centres undefined),1.4,-5.7,3.9,84.7*,4789
CCCCN(CCCC)S(=O)(=O)c1ccc(NC(=O)CN2CCOCC2)cc1,4.6,3.5,0.6,-5.7,20756*
COc1ccc(N2C(=O)C3C4C=CC(C4)C3C2=O)c([N+](=O)[O-])c1 (centres undefined),0.2,1.1,-1.0,5.8,3455
CCc1ccc(C2=NN(S(C)(=O)=O)C(c3cccs3)C2)cc1 (centres undefined),-1.5,2.2,-3.4,282.7*,19673*
N#Cc1cc2c(nc1SCC(=O)NCc1ccc3c(c1)OCO3)CCCCC2,2.1,0.2,-1.2,1.1,18758*
Cc1cc(NC(=O)c2cnn3c(C(F)(F)F)cc(-c4ccc(Br)cc4)nc23)no1,0.2,-0.6,-1.0,2.6,23282*
CC(C)CC(NC(=O)C(NC(=O)OC(C)(C)C)C(C)C)C(=O)NC(CCC(=O)OCc1ccccc1)C(N)=O (centres undefined),0.3,-15.6,-0.7,-3.5,4275
CCN(C(=O)c1ccc(Cl)c([N+](=O)[O-])c1)c1ccccc1,0.1,-13.9,-8.9,1.5,3687
CCOc1ccc(N/C=C/C(=O)c2ccc(C)cc2)c([N+](=O)[O-])c1,0.5,1.6,0.7,38.9,2449
Cc1ccc(N=c2c([N+](=O)[O-])nn(-c3ccccc3)n2O)c(C)c1,-3.5,-5.4,-2.2,5.9,17460*
